PubChem BioAssay
Active and inactive are the calls of the source.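 How the source made its calls, unless noted: active means aptamer binding inhibition above 30%, about 3 SD of noise from non-fluorescent compounds; inactive means inhibition at or below 30%.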

What was measured:
[1] = reduced mouse 2C T cell binding to pMHC/ICAM-1 vesicles – MLPCN validation set, flow cytometry, LFA-1/ICAM-1 modulator project, pilot screen (AID 2523;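 active means response below a set limit, under 55% cells CD8-positive and vesicle-bound, and CD8 cells' 90th-percentile brightness under 279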;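 on vesicle binding response: mean PE anti-B7-1 fluorescence of CD8+ cells relative to row control; 100% = QL9-loaded vesicles with DMSO vehicle in the same plate row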); conditions: 2C mouse CD8+ T cells, at 7 µM, stronger effect = lower value; double positive events: measured here: CD8+/vesicle+ event percentage
[2] = target: Integrin beta-1 (Homo sapiens) + Integrin alpha-4 (Homo sapiens) (UniProt P13612+P05556); assay: alpha4beta1 integrin LIBS antibody binding reduction – U937 cells, HUTS-21 mAb, flow cytometry, validation set, VLA-4 allosteric modulator project, pilot screen (AID 2674;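 active means inhibition above 50%, about 3 SD of the validation set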;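 further: antibody binding induced by the VLA-4 ligand LDV present at three times its Kd; 0% = LDV ligand with antibody and no compound and 100% = antibody without LDV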); conditions: HUTS-21 LIBS mAb binding, at 6.7 µM, stronger effect = higher value, binding induced by LDV ligand
Sequence of Integrin beta-1 (Homo sapiens) + Integrin alpha-4 (Homo sapiens) (P05556 whole entry, looked up): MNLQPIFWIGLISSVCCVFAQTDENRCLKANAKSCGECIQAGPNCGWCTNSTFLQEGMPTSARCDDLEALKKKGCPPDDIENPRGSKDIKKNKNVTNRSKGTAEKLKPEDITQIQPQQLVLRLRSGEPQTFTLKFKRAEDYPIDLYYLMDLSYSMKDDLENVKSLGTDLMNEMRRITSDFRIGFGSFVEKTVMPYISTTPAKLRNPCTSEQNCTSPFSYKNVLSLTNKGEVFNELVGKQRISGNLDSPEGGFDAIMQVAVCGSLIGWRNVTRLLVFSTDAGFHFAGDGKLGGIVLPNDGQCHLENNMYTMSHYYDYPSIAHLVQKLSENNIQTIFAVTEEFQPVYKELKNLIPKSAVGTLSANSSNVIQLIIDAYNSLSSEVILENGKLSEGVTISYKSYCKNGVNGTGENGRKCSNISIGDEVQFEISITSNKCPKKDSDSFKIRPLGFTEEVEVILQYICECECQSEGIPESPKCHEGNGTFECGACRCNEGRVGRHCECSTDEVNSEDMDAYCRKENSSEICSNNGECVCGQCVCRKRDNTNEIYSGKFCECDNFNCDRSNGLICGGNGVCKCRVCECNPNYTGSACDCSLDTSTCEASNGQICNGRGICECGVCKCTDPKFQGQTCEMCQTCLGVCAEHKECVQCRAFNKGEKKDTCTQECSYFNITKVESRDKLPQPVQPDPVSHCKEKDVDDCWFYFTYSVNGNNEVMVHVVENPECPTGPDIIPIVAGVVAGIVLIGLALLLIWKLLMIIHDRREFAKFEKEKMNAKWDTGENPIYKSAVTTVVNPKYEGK
Sequence of Integrin beta-1 (Homo sapiens) + Integrin alpha-4 (Homo sapiens) (P13612 whole entry, looked up): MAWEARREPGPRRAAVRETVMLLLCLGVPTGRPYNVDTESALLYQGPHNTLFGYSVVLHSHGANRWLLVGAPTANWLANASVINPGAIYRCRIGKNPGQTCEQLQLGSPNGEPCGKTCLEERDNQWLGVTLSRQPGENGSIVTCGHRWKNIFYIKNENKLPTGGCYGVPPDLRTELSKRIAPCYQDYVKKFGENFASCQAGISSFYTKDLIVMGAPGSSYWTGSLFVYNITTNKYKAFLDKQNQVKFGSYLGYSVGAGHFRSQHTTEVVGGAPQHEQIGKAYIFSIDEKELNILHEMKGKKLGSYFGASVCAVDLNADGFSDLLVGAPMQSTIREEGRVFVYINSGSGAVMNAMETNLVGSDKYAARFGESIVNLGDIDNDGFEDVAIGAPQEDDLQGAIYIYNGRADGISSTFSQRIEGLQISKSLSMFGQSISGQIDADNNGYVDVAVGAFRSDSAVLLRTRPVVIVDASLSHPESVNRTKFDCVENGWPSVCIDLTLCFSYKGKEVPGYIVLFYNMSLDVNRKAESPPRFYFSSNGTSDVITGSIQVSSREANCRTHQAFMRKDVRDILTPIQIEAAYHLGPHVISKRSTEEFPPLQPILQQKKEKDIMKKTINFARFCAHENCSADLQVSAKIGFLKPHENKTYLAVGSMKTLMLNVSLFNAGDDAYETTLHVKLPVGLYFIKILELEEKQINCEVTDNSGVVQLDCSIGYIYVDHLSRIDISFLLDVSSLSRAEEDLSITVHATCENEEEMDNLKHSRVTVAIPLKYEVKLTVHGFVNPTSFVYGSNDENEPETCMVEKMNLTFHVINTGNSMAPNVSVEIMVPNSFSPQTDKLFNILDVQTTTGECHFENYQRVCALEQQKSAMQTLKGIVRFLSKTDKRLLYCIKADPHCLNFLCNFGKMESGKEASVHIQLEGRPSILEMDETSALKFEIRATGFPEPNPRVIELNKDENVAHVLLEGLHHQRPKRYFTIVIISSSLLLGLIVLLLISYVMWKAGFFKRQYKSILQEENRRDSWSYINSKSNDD

[3] = calorie-restriction mimetic ROS inhibitors, yeast – validation compound set, pilot screen (AID 2706;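 active means superoxide response below 65% of plate, a cut near 3 SD across the whole screen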;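 further: yeast exposed to compound for one week at 30 degrees C before staining; 100% = mean of all compound wells on the same plate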); conditions: S. cerevisiae aging, superoxide DHE fluorescence; at 10 µM, stronger effect = lower value
[4] = target: Beta-adrenergic receptor kinase 1 (Homo sapiens) (UniProt P25098); assay: GRK2 binders displacing RNA aptamer, biochemical, validation, human GRK2, bead flow cytometry (AID 488806); conditions: bead-bound GRK2, FAM-aptamer displacement, at 10 µM, stronger effect = higher value
Sequence of Beta-adrenergic receptor kinase 1 (Homo sapiens) (P25098 whole entry, looked up): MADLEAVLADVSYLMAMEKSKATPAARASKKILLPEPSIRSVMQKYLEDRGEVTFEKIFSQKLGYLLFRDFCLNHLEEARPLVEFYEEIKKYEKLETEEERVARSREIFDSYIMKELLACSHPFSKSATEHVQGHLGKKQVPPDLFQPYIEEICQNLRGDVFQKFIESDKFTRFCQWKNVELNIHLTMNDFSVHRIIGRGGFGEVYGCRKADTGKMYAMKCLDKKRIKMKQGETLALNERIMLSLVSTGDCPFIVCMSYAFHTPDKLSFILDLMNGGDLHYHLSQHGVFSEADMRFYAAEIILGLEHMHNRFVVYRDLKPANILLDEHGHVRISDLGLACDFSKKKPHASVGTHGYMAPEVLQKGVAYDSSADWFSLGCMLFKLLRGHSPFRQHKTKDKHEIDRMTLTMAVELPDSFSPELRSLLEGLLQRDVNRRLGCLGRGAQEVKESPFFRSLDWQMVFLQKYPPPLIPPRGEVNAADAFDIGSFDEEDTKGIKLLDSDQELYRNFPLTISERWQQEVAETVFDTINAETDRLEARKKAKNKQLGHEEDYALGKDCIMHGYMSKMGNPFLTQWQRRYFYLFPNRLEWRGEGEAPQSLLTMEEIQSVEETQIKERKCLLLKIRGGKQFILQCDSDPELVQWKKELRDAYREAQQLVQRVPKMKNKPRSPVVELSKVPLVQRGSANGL

[5] = target: Beta-2 adrenergic receptor (Homo sapiens) (UniProt P07550); assay: agonist-induced loss of surface beta2AR – cell-based, FAP fluorogen, flow cytometry, validation set, pilot screen (AID 504459;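 active means percent response above 42, roughly 3 SD of non-fluorescent test compounds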;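 further: agonist-driven loss of surface beta2AR via internalization measured by FAP dye flow cytometry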); conditions: Am2.2-beta2AR cells, at 10 µM, stronger effect = higher value
Sequence of Beta-2 adrenergic receptor (Homo sapiens) (P07550 whole entry, looked up): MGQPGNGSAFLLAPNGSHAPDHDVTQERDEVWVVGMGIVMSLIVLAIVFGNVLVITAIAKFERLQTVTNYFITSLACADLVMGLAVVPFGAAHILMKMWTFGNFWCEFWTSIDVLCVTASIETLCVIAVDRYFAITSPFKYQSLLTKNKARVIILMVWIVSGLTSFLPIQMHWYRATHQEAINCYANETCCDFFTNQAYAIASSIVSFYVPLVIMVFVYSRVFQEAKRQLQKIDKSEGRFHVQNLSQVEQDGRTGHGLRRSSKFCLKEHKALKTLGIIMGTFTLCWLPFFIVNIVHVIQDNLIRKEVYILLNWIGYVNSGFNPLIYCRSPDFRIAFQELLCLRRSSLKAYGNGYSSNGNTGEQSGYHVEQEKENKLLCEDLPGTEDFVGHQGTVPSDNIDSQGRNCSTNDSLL

[6] = target: AP-2 complex subunit beta (Homo sapiens) (UniProt P63010); assay: beta-arrestin/AP2 interaction blockers – biochemical, validation set, GST-AP2 beads, flow cytometry, pilot screen (AID 504541;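 active means inhibition above 54%, about 3 SD of non-fluorescent compounds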;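 further: AP2 carries R879A mutation and is captured from E. coli lysate; bead-bound FITC arrestin peptide fluorescence measuring arrestin peptide binding to AP2; 0% = DMSO wells and 100% = excess unlabeled arrestin peptide control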); conditions: FITC arrestin peptide, at 10 µM, stronger effect = higher value, AP2 beta2 appendage fragment, R879A mutant
Sequence of AP-2 complex subunit beta (Homo sapiens) (P63010 whole entry, looked up, the tested form may be a part, one chain of several): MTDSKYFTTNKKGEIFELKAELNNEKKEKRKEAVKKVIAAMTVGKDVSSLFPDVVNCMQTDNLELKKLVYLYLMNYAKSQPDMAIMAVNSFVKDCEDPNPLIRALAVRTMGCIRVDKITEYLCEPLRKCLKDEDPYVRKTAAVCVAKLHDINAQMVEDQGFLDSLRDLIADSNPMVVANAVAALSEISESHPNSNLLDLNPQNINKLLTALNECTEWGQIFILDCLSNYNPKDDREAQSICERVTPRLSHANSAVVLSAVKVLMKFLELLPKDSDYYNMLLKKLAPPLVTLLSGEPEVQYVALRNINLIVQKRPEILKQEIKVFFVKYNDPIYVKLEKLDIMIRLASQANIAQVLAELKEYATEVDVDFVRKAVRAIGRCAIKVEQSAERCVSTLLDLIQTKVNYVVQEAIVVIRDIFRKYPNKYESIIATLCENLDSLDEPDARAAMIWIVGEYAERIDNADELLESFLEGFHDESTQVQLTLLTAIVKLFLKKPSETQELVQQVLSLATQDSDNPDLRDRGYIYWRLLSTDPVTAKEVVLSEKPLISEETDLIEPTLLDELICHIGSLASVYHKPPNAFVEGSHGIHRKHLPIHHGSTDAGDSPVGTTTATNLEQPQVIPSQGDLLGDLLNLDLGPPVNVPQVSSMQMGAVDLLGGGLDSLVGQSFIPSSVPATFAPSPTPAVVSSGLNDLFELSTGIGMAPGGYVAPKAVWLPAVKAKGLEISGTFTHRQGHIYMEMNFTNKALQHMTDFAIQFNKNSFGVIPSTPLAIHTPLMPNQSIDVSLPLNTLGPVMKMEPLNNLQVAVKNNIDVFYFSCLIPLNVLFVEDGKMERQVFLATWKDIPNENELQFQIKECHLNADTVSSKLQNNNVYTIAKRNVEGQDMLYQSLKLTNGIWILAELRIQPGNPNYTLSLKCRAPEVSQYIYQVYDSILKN

[7] = cytosolic pH regulators acting via V-ATPase – S. cerevisiae, pHLuorin, HTS validation (AID 504600; in the data active means response above about 15%;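 further: plate controls were DMSO for no effect and reference compound for full effect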); conditions: V-ATPase proton transport, at 10 µM, stronger effect = higher value
[8] = test system: anti-desmoglein-3 scFv antibody binding to human DSG3; assay: blockers of pathogenic pemphigus antibody–desmoglein-3 binding – biochemical, validation compound set, bead-based, flow cytometry, pilot screen (AID 588368;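 active means binding below the plate cutoff, the plate median minus 3 SD, with a reading above zero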;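 further: signal is the median channel fluorescence of bead-bound GFP antibody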); conditions: Protein G beads, DSG3-Fc, scFv-GFP binding, at 10 µM, stronger effect = lower value
[9] = Nile Red efflux blockade in pump-expressing yeast – validation compound set, multiplex, phenotypic, pilot screen (AID 588506;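 active means efflux inhibition above 0.42, the validation set average plus 4 SD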;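 further: Nile Red retained in cells so higher fluorescence means more efflux inhibition; 0 = negative control wells and 1 = enniatin B 25 µM full block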); conditions: S. cerevisiae pump-expressing triplex, Nile Red efflux flow cytometry; at 10 µM; stronger effect = higher value; the pumps come from Candida albicans
[10] = target: ATP-binding cassette sub-family B member 6 (Homo sapiens) (UniProt Q9NP58); assay: blockers of ABCB6-driven porphyrin uptake – K562-ABCB6 cells, flow cytometry, validation set, pilot screen (AID 588550;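 active means inhibition above the screen-wide mean plus 3 SD, about 51%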;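 further: 0% = DMSO wells and 100% = benzethonium chloride 70 µM positive control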); conditions: K562-ABCB6 porphyrin accumulation, 1 h, at 10 µM, stronger effect = higher value
Sequence of ATP-binding cassette sub-family B member 6 (Homo sapiens) (Q9NP58 whole entry, looked up): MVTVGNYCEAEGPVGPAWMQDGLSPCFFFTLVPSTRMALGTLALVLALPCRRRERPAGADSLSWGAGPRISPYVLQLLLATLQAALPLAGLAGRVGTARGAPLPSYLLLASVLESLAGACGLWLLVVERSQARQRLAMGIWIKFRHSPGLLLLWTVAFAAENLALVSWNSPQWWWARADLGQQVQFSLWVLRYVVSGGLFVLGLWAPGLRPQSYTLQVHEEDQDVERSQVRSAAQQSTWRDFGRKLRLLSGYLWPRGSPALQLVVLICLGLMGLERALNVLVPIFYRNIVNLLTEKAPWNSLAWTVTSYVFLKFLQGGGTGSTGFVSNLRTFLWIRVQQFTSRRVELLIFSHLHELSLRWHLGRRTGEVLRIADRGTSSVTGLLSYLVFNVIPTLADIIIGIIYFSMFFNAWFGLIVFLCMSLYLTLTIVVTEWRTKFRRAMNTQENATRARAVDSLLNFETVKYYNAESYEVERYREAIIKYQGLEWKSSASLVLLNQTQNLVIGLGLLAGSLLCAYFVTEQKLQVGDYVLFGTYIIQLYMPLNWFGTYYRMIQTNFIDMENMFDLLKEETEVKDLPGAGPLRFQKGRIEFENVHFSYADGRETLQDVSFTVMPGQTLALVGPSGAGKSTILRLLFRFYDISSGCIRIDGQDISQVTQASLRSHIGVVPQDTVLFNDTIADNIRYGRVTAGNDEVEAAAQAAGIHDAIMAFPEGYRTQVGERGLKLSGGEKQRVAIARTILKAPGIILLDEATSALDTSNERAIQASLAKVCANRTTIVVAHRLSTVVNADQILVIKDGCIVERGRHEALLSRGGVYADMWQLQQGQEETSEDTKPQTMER

[11] = AML differentiation inducers, ER-HoxA9 marrow cells – cell-based, GFP/MAC1 double positive, flow cytometry, validation set, primary screen (AID 588685;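 active means differentiation response of at least 50%, scaled between solvent and reference control, from cells with both markers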;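 further: compound exposure lasts four days before antibody staining and flow analysis; 0% = DMSO wells and 100% = 5 µM fulvestrant positive control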); conditions: stronger effect = higher value, normalized: vehicle 0, fulvestrant 100

| Structure (SMILES) | double positive events [1] | vesicle binding response [1] | inhibition [2] | superoxide response (% of plate) [3] | aptamer binding inhibition [4] | response [5] | inhibition [6] | response [7] | binding (% of control) [8] | efflux inhibition (fraction of control) [9] | inhibition [10] | differentiation response [11] |
| --- | --- | --- | --- | --- | --- | --- | --- | --- | --- | --- | --- | --- |
| Cc1oc2c(C)c3oc(=O)c4c(c3cc2c1C)CCCC4 | 54.6% | 32.8% (active) | -22.2% (inactive) | 114% (inactive) | 3% (inactive) | -4.45% (inactive) | -2.86% (inactive) | 0.57% (inactive) | 89.1% (inactive) | -0.2 (inactive) | 2% (inactive) | 2.2% (inactive) |
| COc1ccccc1-c1c(C(F)(F)F)oc2cc(OC(=O)c3ccc([N+](=O)[O-])cc3)ccc2c1=O | 61.5% | 160% (inactive) | -1.97% (inactive) | 49.2% (active) | 2% (inactive) | -19.4% (inactive) | -4.55% (inactive) | 1.11% (inactive) | 99.3% (inactive) | 0.04 (inactive) | 1% (inactive) | -5.97% (inactive) |
| O=C(Oc1cccccc1=O)c1ccccc1 | 63.4% | 281% (inactive) | 21% (inactive) | 105% (inactive) | 6% (inactive) | -20.4% (inactive) | 1.79% (inactive) | -32.2% (inactive) | 102% (inactive) | 0 (inactive) | 2% (inactive) | 5.85% (inactive) |
| Oc1[nH]c2ccccc2c1N=Nc1ccccc1 | 49.4% | 168% (inactive) | 9.09% (inactive) | 104% (inactive) | 3% (inactive) |  | -8.96% (inactive) | -2.64% (inactive) | 103% (inactive) | -0.35 (inactive) | 10% (inactive) | -8.27% (inactive) |
| COC(=O)c1cc(OC)c(OC)cc1NC(=O)Nc1ccc(OC)cc1OC | 58.5% | 105% (inactive) | -14.5% (inactive) | 82% (inactive) | 0% (inactive) | 5.38% (inactive) | 11.9% (inactive) | -1.21% (inactive) | 100% (inactive) | -0.205 (inactive) | 7% (inactive) | 13% (inactive) |
| NC12CC3CC(C1)CC(O)(C3)C2 | 65.4% | 201% (inactive) | 2.66% (inactive) | 95.4% (inactive) | 3% (inactive) | -10% (inactive) | -6.38% (inactive) | 2.64% (inactive) | 99% (inactive) | 0.14 (inactive) | 11% (inactive) | 4.15% (inactive) |
| O=C(O)C[C@@H](O)C(=O)O | 56.6% | 193% (inactive) | 0.69% (inactive) | 104% (inactive) | 2% (inactive) |  | -10.9% (inactive) | -4.82% (inactive) | 102% (inactive) | -0.2 (inactive) | 4% (inactive) | 6.26% (inactive) |
| CSc1ccc2c(c1)N(CCC1CCCCN1C)c1ccccc1S2 (centres undefined) | 66.7% | 166% (inactive) | 27.1% (inactive) | 88.6% (inactive) | -7% (inactive) | 60.7% (active) | 0.21% (inactive) | -0.24% (inactive) | 106% (inactive) | -0.145 (inactive) |  | 11.5% (inactive) |
| O=c1[nH]c(Cc2ccccc2)nc2c1oc1ccccc12 | 58.4% | 200% (inactive) | -7.25% (inactive) | 94% (inactive) | 12% (inactive) | 0.02% (inactive) | -7.86% (inactive) | -2.08% (inactive) | 97% (inactive) | -0.17 (inactive) | 4% (inactive) | -4% (inactive) |
| COC1CCCCC1Nc1ccc(C)c(C)c1 (centres undefined) | 59.5% | 262% (inactive) | -1.79% (inactive) | 100% (inactive) | 5% (inactive) | 6.1% (inactive) | -5.05% (inactive) | 0.08% (inactive) | 94.7% (inactive) | 0.05 (inactive) | 5% (inactive) | -12% (inactive) |
| COc1cc(C(=O)OCCCN(C)C)cc(OC)c1OC | 60.1% | 180% (inactive) | 21.9% (inactive) | 93.6% (inactive) | -2% (inactive) | -28.8% (inactive) | 4.79% (inactive) | 1.07% (inactive) | 108% (inactive) | -0.09 (inactive) | -1% (inactive) | -4.99% (inactive) |
| COc1ccc(-c2coc3cc(OC(=O)N4CCOCC4)ccc3c2=O)cc1 | 62.6% | 185% (inactive) | -9.57% (inactive) | 105% (inactive) | -3% (inactive) |  | -9.14% (inactive) | 4.61% (inactive) | 109% (inactive) | -0.16 (inactive) | 10% (inactive) | 19.2% (inactive) |
| CN1[C@@H](CC(=O)c2ccccc2)CCC[C@H]1C[C@H](O)c1ccccc1 | 61.3% | 176% (inactive) | 6.4% (inactive) | 93.3% (inactive) | 4% (inactive) | 12.9% (inactive) | -9.53% (inactive) | 3.14% (inactive) | 103% (inactive) | -0.06 (inactive) | 3% (inactive) | -0.8% (inactive) |
| CC(C)CC(=O)OC1C(N2CCOCC2)c2c(ccc(/C=C/C(=O)N3CCOCC3)c2O)OC1(C)C (centres undefined) | 57.1% | 158% (inactive) | -3.16% (inactive) | 101% (inactive) | -1% (inactive) | 84.7% (active) | 35% (inactive) | -2.63% (inactive) | 108% (inactive) | 0.37 (inactive) | 5% (inactive) | 53.6% (active) |
| COc1ccc(CC(=O)N2CC3(C)CC2CC(C)(C)C3)cc1OC (centres undefined) | 64.1% | 255% (inactive) | -5.89% (inactive) | 91.8% (inactive) | 1% (inactive) | -7.91% (inactive) | -2.57% (inactive) | 1.81% (inactive) | 102% (inactive) | 0.44 (active) | 3% (inactive) | 5.6% (inactive) |
| Cc1ccc(P(=O)(CSC(=N)N)c2ccc(C)cc2)cc1 | 60.2% | 155% (inactive) | 4.27% (inactive) | 95% (inactive) | 8% (inactive) | 1.61% (inactive) | 2.42% (inactive) | -0.71% (inactive) | 104% (inactive) | 0.3 (inactive) | 35% (inactive) | 4.2% (inactive) |
| Cc1ccc2c(c1)C(O)(CC(=O)/C=C/C=C/c1ccccc1)C(=O)N2 (centres undefined) | 63.9% | 759% (inactive) | -4.6% (inactive) | 111% (inactive) | 2% (inactive) | -0.9% (inactive) | 4.01% (inactive) | -1.15% (inactive) | 99% (inactive) | -0.26 (inactive) | -7% (inactive) | 2.2% (inactive) |
| COC(=O)c1[nH]c2ccc(F)cc2c1NC(=O)C1=COCCO1 | 55.5% | 252% (inactive) | -3.04% (inactive) | 89.2% (inactive) | 1% (inactive) |  | 1.47% (inactive) | -2.26% (inactive) | 92.8% (inactive) | -0.01 (inactive) | 7% (inactive) | 45% (inactive) |
| C[C@]12CCC(=O)C[C@@H]1CC[C@@H]1[C@@H]2CC[C@]2(C)C=CC[C@@H]12 | 51.4% | 201% (inactive) | 5.36% (inactive) | 111% (inactive) | 2% (inactive) |  | 2.65% (inactive) | 17% (active) | 103% (inactive) | 0.1 (inactive) | 4% (inactive) | 28.9% (inactive) |
| COc1c2occc2c(OC)c2c(=O)cc(C(F)(F)C(F)(F)F)oc12 | 50% | 156% (inactive) | 3.49% (inactive) | 123% (inactive) | 2% (inactive) |  | -6.1% (inactive) | -16% (inactive) | 103% (inactive) | 0.03 (inactive) | 9% (inactive) | -16.4% (inactive) |
| COc1ccc(-c2c(NC(=O)c3ccco3)n(C)c3ccccc3c2=O)cc1 | 58.6% | 125% (inactive) | -1.09% (inactive) | 102% (inactive) | 3% (inactive) | 5.47% (inactive) | -5.24% (inactive) | -3.79% (inactive) | 99.6% (inactive) | -0.37 (inactive) | -2% (inactive) | -7.5% (inactive) |
| O=C(c1ccccc1)N1CCN(C(=O)c2ccccc2)CC1 | 57.3% | 175% (inactive) | -0.43% (inactive) | 102% (inactive) | 7% (inactive) | -22.4% (inactive) | -3.54% (inactive) | -5.95% (inactive) | 104% (inactive) | -0.13 (inactive) | 3% (inactive) | 12% (inactive) |
| Cc1cc(=O)oc(C)c1C(=O)NCCC(C)C | 53.1% | 150% (inactive) | -1.17% (inactive) | 87.3% (inactive) | 0% (inactive) |  | -9.02% (inactive) | 7.71% (inactive) | 102% (inactive) | 0.37 (inactive) | 15% (inactive) | 32.1% (inactive) |
| COc1cc2cc(C(=O)O)n(C)c2c(OC)c1OC | 54.5% | 184% (inactive) | 5.36% (inactive) | 103% (inactive) | -6% (inactive) |  | 17.7% (inactive) | -19.4% (inactive) | 106% (inactive) | -0.01 (inactive) | 2% (inactive) | -3.43% (inactive) |
| CN1CCN(C2=Nc3cc(Cl)ccc3Nc3ccccc32)CC1 | 61.7% | 222% (inactive) | 31.2% (inactive) | 84.7% (inactive) | -4% (inactive) | -25% (inactive) | 9.21% (inactive) | 6.59% (inactive) | 102% (inactive) | 0.04 (inactive) | -2% (inactive) | -5.97% (inactive) |
| CC(C)CC(=O)N(Cc1ccc(F)cc1)C1CCS(=O)(=O)C1 (centres undefined) | 61.8% | 204% (inactive) | 0.25% (inactive) | 114% (inactive) | 2% (inactive) | 22.9% (inactive) | 1.93% (inactive) | 3.28% (inactive) | 102% (inactive) | 0.91 (active) | 19% (inactive) | -8.96% (inactive) |
| O=C(CCNNC(=O)c1ccncc1)NCc1ccccc1 | 66.8% | 184% (inactive) | 18.4% (inactive) | 101% (inactive) | -1% (inactive) |  | 26.4% (inactive) | 1.75% (inactive) | 99% (inactive) | 0.48 (active) | 5% (inactive) | -24.4% (inactive) |
